Source: PubChem
HT1080 IDH1KD tx = qHTS for induction of synthetic lethality in tumor cells producing 2HG: qHTS for the HT-1080-IDH1KD cell line | HT-1080 IDH1 knockdown viability, ATP luminescence, 48 h | Potency, µM (series often up to 46.1 µM), for inactives: at the top dose activity, negative = toxicity, actives largely listed as cytotoxic | 360,000 tested, 2% active | AID 686971, 2013;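 also: potency is read from the fitted curve at half-maximal effect; 0% = DMSO wells and -100% = cell-free medium wells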
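Using the IDH1-knockdown HT-1080 line run in the same batch and compound series as the NT line, viability after 48 h at 37 °C was determined by CellTiter-Glo luminescence and expressed as % activity.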
DT40 TDP1 CPT = qHTS for Inhibitors of human tyrosyl-DNA phosphodiesterase 1 (TDP1): qHTS in cells in presence of CPT. 420,000 tested, 12% active. chicken DT40 Tdp1-/-;hTDP1 cells + 20 nM CPT, ATP luminescence, 48 h. Potency, µM (doses to about 46.2 µM), for the others: top-dose activity change, negative = growth inhibition, most hits filed as inhibitors; also: potency is read from the fitted curve at half-maximal effect; nearly all actives have a fitted effect of over 55% in size
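Chicken DT40 Tdp1-/- cells complemented with human TDP1, 400 cells/well, exposed to compounds plus 20 nM camptothecin for at least 48 h at 37 C; viability read as ATP content by CellTiter-Glo luminescence.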
IL1B secr inh = qHTS for Inhibitors of Inflammasome Signaling: IL-1-beta AlphaLISA Primary Screen; activity change, % at 57.5 µM; AID 743279, 2014; 360,000 tested, 4.7% active; THP-1 LPS/ATP IL-1B secretion, AlphaLISA, 16 h; hits give low values; in the data active = activity change below about -50%; inconclusive = mostly about -30% to -49%
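Secreted IL-1B measured by AlphaLISA bead assay after 16 h compound exposure of THP-1 cells; compounds (final up to 57.5 uM) added 1 h before LPS (250 ng/mL) and ATP (1.25 mM) stimulation; lower signal means less secretion.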
DT40 TDP1 no CPT = qHTS for Inhibitors of human tyrosyl-DNA phosphodiesterase 1 (TDP1): qHTS in cells in absence of CPT; AID 686978, 2013; 420,000 tested, 15% active; Potency, µM (titrated, usually from 46.2 µM), inactives show at the highest dose activity change, negative = growth inhibition, most hits filed as inhibitors; DT40 Tdp1-/- hTDP1 cells, no CPT, ATP luminescence, 48 h; also: potency is read from the fitted curve at half-maximal effect; nearly all actives have a fitted effect of over 55% in size
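Cells were dispensed at 400 per well, compounds added by pin tool, plates incubated ≥48 hr at 37 °C, then CellTiter-Glo added for 30 min at room temperature before luminescence reading. Line: DT40 Tdp1-/- complemented with hTDP1; camptothecin omitted.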
ELG1 repair inh = qHTS screen for small molecules that inhibit ELG1-dependent DNA repair in human embryonic kidney (HEK293T) cells expressing luciferase-tagged ELG1 | Potency, µM (series often up to 46.1 µM), for inactives: top-dose activity change, negative = inhibition, actives largely listed as inhibitors | HEK293T ELG1-luciferase reporter, luminescence, 16 h; DNA damage induced by 5-fluorouridine | AID 504467, 2011 | 330,000 tested, 2.3% active; also: potency is read from the fitted curve at half-maximal effect; nearly all actives have a fitted effect of over 55% in size
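In this reporter screen, reduction of luminescence relative to DMSO vehicle indicated activity. Compounds and 5-fluorouridine were added together to 2,000 cells per well, incubated for 16 hr at 37 °C, then developed with ONE-Glo.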
HT1080-NT tox = qHTS for induction of synthetic lethality in tumor cells producing 2HG: qHTS for the HT-1080-NT fibrosarcoma cell line; Potency, µM (doses to about 46.1 µM), without a hit: at the highest dose activity, negative = less viability, most hits filed as cytotoxic; HT-1080-NT fibrosarcoma viability, CellTiter-Glo ATP luminescence, 48 h; AID 686970, 2013; 360,000 tested, 1.6% active;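 also: NT is the 2HG producing partner of a matched IDH1 knockdown line; potency is read from the fitted curve at half-maximal effect; 0% = DMSO-treated cells and -100% = media-only wells without cells; nearly all actives have a fitted effect of over 55% in size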
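Fibrosarcoma NT cells, 750 per well in 5% FBS RPMI, were exposed to compound for 48 hours. Viability: CellTiter-Glo luminescence.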
The depositor's hits bear a star; u = inconclusive; x = no result shown; [ ] = dose if it differs, or a comment. Most compounds without a hit are left out; they make up all but 19% or so of the library. Unless noted, calls follow the shape of the dose curve; as a rule, active = well fitted curve in the direction sought with a large enough effect; inconclusive = small, poorly fitted or top-dose-only effect, or another doubt; inactive = no such curve, though single readings can be large; an effect the other way counts as inactive or inconclusive. Unless noted, % is scaled to controls: 0 for no effect and ±100 for the full control effect.

SMILES | HT1080 IDH1KD tx | DT40 TDP1 CPT | IL1B secr inh | DT40 TDP1 no CPT | ELG1 repair inh | HT1080-NT tox
COc1cc(OC)cc(C(=O)NCC(=O)NCCN2C(=O)S/C(=C\c3ccccc3Cl)C2=O)c1 | -8% | u | -10 | u | -14% | -1%
CCOc1ccc2[nH]c(C)c(CN3CCOCC3)c(=O)c2c1 | -3% | -11% | -11 | -12% | -3% | 2%
CCN(CC)c1ncnc2c1cnn2Cc1ccc(C)cc1 | -14% | u | 1 | 12µM* | 1% | -12%
CC(=O)N(Cc1ccc(F)cc1)C1=C(NCc2ccccc2)C(=O)c2ccccc2C1=O | 5µM* | 1.6µM* | -93* | 1.3µM* | 21µM* | 4.5µM*
CCOc1ccc(CCNc2nc3c(-c4ccc(C)cc4)nnn3c3ccccc23)cc1OCC | x | 0% | x | u | x | x
COc1ccc(-c2cc3cc(OC)c(OC)cc3cn2)cc1 | u | u | -12 | u | u | -20%
COc1cc(/C=C2\SC(=S)N(NC(=O)c3ccc(O)cc3)C2=O)ccc1O | -5% | -3% | -2 | -13% | u | -10%
Cc1[nH]c(C)c(S(=O)(=O)NCc2ccc(OC(C)C)cc2)c1C(=O)N1CCCC1 | 1% | -23% | 0 | -2% | 7% | -3%
Cc1ccc(NC(=O)c2cc(S(=O)(=O)N(C)C3CCCCC3)ccc2F)cc1C | x | 18µM* | x | 18µM* | x | x
COc1cc(/C=C2/SC(=O)N(CC(=O)N3CCCC3)C2=O)ccc1Oc1ccc([N+](=O)[O-])cn1 | -3% | u | -63* | 21µM* | -11% | -1%
COc1cc(OC)c(NC(=O)Cn2c(=O)cc(C(F)(F)F)c3c(C)nn(C)c32)cc1Cl | x | -4% | x | 7% | x | x
Cc1ccc(CN2CCSc3ccc(C(=O)NCCCN4CCOCC4)cc32)cc1 | u | 21µM* | -51* | u | 3% | -12%
COc1cc(C(=O)OCc2csc(CC(=O)Nc3ccccc3C)n2)ccc1OCC(C)C | -15% | u | 66 | u | u | -11%
COc1cccc(-c2csc(N3CCN(C(=O)Nc4ccccc4Cl)CC3)n2)c1 | 1% | u | -26 | u | -7% | 4%
COc1ccccc1N1CCN(C(=S)Nc2ccc(S(=O)(=O)N3CCOCC3)cc2)CC1 | u | 18µM* | u | 15µM* | u | -19%
Cc1ccc(-c2cc(C(=O)NCc3ccccc3)c3c(-c4ccc(C)cc4)[nH]nc3n2)cc1 | x | 12% | x | 9% | x | x
c1ccc(CNc2nc(-c3ccccc3)nc3ccccc23)cc1 | u | -18% | -89* | -20% | -9% | -27%
CCN(CC)CCCNC(=O)c1ccc2c(c1)NC(=O)C(CS(=O)(=O)Cc1cccc(Br)c1)N2 (stereo not drawn) | x | -27% | x | -15% | x | x
CCc1ccc(Nc2cc(C(=O)NCCCN(C)c3ccccc3)c3ccccc3n2)cc1 | x | u | x | 13µM* | x | x
CCCN1CCN(CCCNC(=O)CCCn2nc(C)c3sc4ccccc4c3c2=O)CC1 | 0% | 5% | -14 | -9% | 17% | -6%
COc1cc(C(=O)NCC(=O)NCCN2C(=O)S/C(=C\c3ccccc3Cl)C2=O)cc(OC)c1OC | -9% | 18µM* | -1 | 18µM* | -18% | -2%
Cn1c(SCC(=O)NCc2ccco2)nnc1C1CCCC1 | 12% | -1% | 12 | 4% | 20% | 25%
CCOC(=O)C1Cn2c(nc3c(c2=O)C(C)(C)Cc2ccccc2-3)S1 (stereo not drawn) | -13% | -13% | -3 | 16µM* | u | -11%
COc1ccc(NC(=O)CN(C)S(=O)(=O)c2ccc(Cl)cc2)cn1 | 15% | -4% | 14 | -30% | 5% | 12%
CC(C)(C)OC(=O)N(CCc1ccccc1)Cc1ccc(OCc2cccc(NC(=O)C3CC3)c2)cc1 | 0% | 5.8µM* | u | 4.6µM* | x | 2%
SMILES | HT1080 IDH1KD tx | DT40 TDP1 CPT | IL1B secr inh | DT40 TDP1 no CPT | ELG1 repair inh | HT1080-NT tox
NC(=S)N=Nc1c(O)n(CCCl)c2ccc(Cl)cc12 | u | u | -9 | 23µM* | -26% | -21%
Cc1cccc(C)c1NC(=O)c1cccc(N2C(=O)C3CCC(C)CC3C2=O)c1 (stereo not drawn) | 1% | -5% | 0 | -2% | 2% | -1%
CC1CCN(C(=O)c2ccc3ccccc3c2)CC1 | -3% | -12% | 7 | -6% | u | -1%
C[C@H](CO)N1C[C@H](C)[C@H](CN(C)C(=O)Nc2ccc(F)cc2)OCc2cnnn2CCCC1=O | -5% | -12% | -16 | 0% | x | -3%
Cc1cccc(CN(CC(=O)N/N=C/c2ccco2)S(=O)(=O)c2ccc(Cl)cc2)c1 | -17% | u | 0 | u | -19% | -8%
CC(C(=O)Nc1ccc(S(N)(=O)=O)cc1)N1CCc2ccccc21 (stereo not drawn) | -6% | 13% | 0 | -9% | 4% | -9%
CC(=O)Oc1ccc(N2C(=O)C3C4C=CC(CO)(O4)C3C2=O)cc1 (stereo not drawn) | 0%[9.24 µM] | 2.6µM* | -4 | 4.6µM* | 19% | -7%
Cc1ccc(-n2nc3c(=O)n(CC(=O)NCCC(C)C)nc(C)c3c2C)cc1 | x | -6% | x | 3% | x | x
CCc1cccc(NC(=O)CS(=O)Cc2nc(-c3ccc(C)cc3)oc2C)c1 (stereo not drawn) | -9% | u | 9 | 16µM* | u | -5%
Cc1ccc(C(=O)CSc2nc(-c3ccccc3)nc3c2CCCC3)cc1C | x | 2% | x | -4% | x | x
O=C(OCC(=O)N1CCCc2ccccc21)c1cnc(Cl)c(Cl)c1 | -6% | -9% | -85* | 7% | 28% | -3%
CN1CCc2cc3c(cc2C(=O)Cc2ccc4c(c2C1)OCO4)OCO3 | x | 12% | x | -24% | x | x
CC(C)C[C@H]1CNC(=S)N1C[C@H]1CCCN1C[C@H](Cc1ccc(O)cc1)N1C[C@H](Cc2ccccc2)N(CC2CCCCC2)C1=S | -4% | u | -16 | 18µM* | x | -19%
CC[C@]12c3[nH]c4cc(-c5ccco5)ccc4c3CCN1C(=O)[C@@H](CC(=O)NCc1ccc(OC)c(OC)c1)C[C@@H]2C(=O)N1CCN(C(=O)C2CC2)CC1 | 1% | u | u | u | u | 9%
COc1cc(OC)cc(C(=O)Nc2cccc(C(C)=O)c2)c1 | 2% | -10% | 4 | -15% | 17% | 10%
